Assay outcomes as filed in PubChem.
RE007 growth inh: less growth of the S. pombe RE007 Vpr strain; 0.21% of 360,000 active; Potency, µM (doses to about 92.2 µM), inactives show at the highest dose activity change, negative = less growth, usual class: inhibitors; S. pombe RE007 Vpr strain, BacTiter-Glo ATP luminescence, 24 h; active = well fitted falling curve with a large enough effect; inconclusive = small, poorly fitted or top-dose-only effect; inactive = no such curve, though single readings can be large or run the other way; note: % is set by controls: 0 for no effect and ±100 for the full control effect; nearly all actives have a fitted effect of over 50% in size
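Fission yeast RE007 carrying one integrated HIV-1 vpr copy, seeded at OD 0.01 in PMG+AL medium with 23 nL pinned compound. Grown 24 h at 30 degrees; viability read by BacTiter-Glo luminescence after 5 min.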
SARS PLpro yeast: blocks SARS-CoV papain-like protease in a yeast assay; S. cerevisiae expressing SARS-CoV PLpro, growth rescue; Potency, µM (doses to about 32.9 µM), for inactives: at the top dose activity, positive = growth rescue, hits mostly activators; 0.19% of 330,000 active; calls by dose curve; note: 0% is about no effect; nearly all actives have a fitted effect of over 55% in size
NS1 inh: blocks influenza NS1 protein function. 0.4% of 270,000 active. AID 2326. Potency, µM (top dose mostly 46.1 µM), for the others: top-dose activity, positive = more growth; calls by dose curve; note: actives are rising curves; nearly all actives have a fitted effect of over 50% in size
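Growth recovery, yeast-based: influenza A NS1 expressed in S. cerevisiae causes slow growth, and suppressors are detected by OD600. The parent strain without NS1 is used as positive control.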
Pf growth 48h: P. falciparum growth inhibition at 48 hours (one generation); AID 504832; Potency, µM (highest dose often 28.7 µM), inactives show at the top dose activity change, negative = inhibition, actives largely listed as inhibitors; 5.9% of 310,000 active; P. falciparum luciferase growth in erythrocytes, 48 h; note: % is set by controls: 0 for no effect and ±100 for the full control effect
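Read-out is firefly luciferase luminescence from an integrated reporter in P. falciparum, so falling signal marks reduced parasite growth. Infected erythrocytes were at 2% hematocrit and 0.1% parasitemia (final) in Albumax-supplemented RPMI 1640.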
Pf growth 96h: P. falciparum growth inhibition at 96 hour, primary screen for plastid delayed-death inhibitors; AID 504834; Potency, µM (highest dose often 28.7 µM), inactives show top-dose activity change, negative = inhibition, actives largely listed as inhibitors; P. falciparum luciferase reporter growth, 96 h; 6.9% of 320,000 active; note: % is set by controls: 0 for no effect and ±100 for the full control effect
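Luminescence readout: decreased luciferase signal marks inhibited growth of reporter-expressing P. falciparum in infected red cells (2% hematocrit, 0.05% parasitemia final), exposed to compound two generations (96 h, 37 C, 5% CO2).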
* marks the source's active call; other numbers are inactive results. Only some compounds are listed: those with a hit (about 9.5% of all), similar ones and a draw of the others. Unless noted, calls come from the whole dose curve; as a rule, active = well fitted inhibition curve with a large enough effect; inconclusive = small, poorly fitted or top-dose-only effect, or another doubt; inactive = no such curve, though single readings can be large or run the other way. Potency is the fitted concentration of half-maximal effect.

COC(=O)c1sc(N/N=C/c2ccc(C(C)C)cc2)nc1C was read as RE007 growth inh 15%, SARS PLpro yeast 1%, NS1 inh 22%, Pf growth 48h 9.3µM* and Pf growth 96h inconclusive.
CCCn1c(SC(C)C(=O)NC2CCCC2)n[nH]c1=O (stereo unspecified) was read as RE007 growth inh 16%, SARS PLpro yeast -5%, Pf growth 48h 7% and Pf growth 96h 36%.
Screening CCCNc1nc2c(c(=O)n(C)c(=O)n2C)n1CCCc1ccccc1 returned RE007 growth inh -4%, SARS PLpro yeast 1%, NS1 inh -8%, Pf growth 48h inconclusive and Pf growth 96h 1.5µM*.
`CC(C)C[C@H]1CN(CCCC[C@@H]2CNC(=O)C(=O)N2CC2CCCCC2)C(=O)C(=O)N1CC1CCCCC1` gave RE007 growth inh 0%.
`Cc1ccc(C)c(NC(=O)CN(C)C(=O)c2cc3ccccc3o2)c1` gave RE007 growth inh -9%, SARS PLpro yeast 0%, Pf growth 48h 2.3µM* and Pf growth 96h 3.3µM*.
`O=C(O)/C=C\C(=O)NCc1cccnc1` gave RE007 growth inh 10%, SARS PLpro yeast -3%, NS1 inh -1%, Pf growth 48h 19% and Pf growth 96h 2.6µM*.
Screening Cc1cccc(N(C(=O)CNC(=O)c2cccs2)C(C(=O)NC2CCCC2)c2ccncc2)c1 (stereo unspecified) returned RE007 growth inh 7%, SARS PLpro yeast 0%, NS1 inh -8%, Pf growth 48h 5% and Pf growth 96h -15%.
COc1ccc(/C=N/N(CCC(=O)NC(C)(C)C)C2=NS(=O)(=O)c3ccccc32)cc1 was read as RE007 growth inh 10%, SARS PLpro yeast -1%, NS1 inh -4%, Pf growth 48h 6.6µM* and Pf growth 96h 42%.
For CC(NC(=O)c1cccs1)C(c1cccs1)N1CCN(c2ccccc2)CC1 (stereo unspecified) the results were RE007 growth inh 6%, SARS PLpro yeast -22%, NS1 inh inconclusive, Pf growth 48h 9.3µM* and Pf growth 96h -6%.
Screening Cc1ccccc1NC(=O)CN1CCN(C(=O)c2ccco2)CC1 returned RE007 growth inh 8%, SARS PLpro yeast -1%, NS1 inh -6%, Pf growth 48h inconclusive and Pf growth 96h 1%.
`c1ccc2c(-c3cncc4ccccc34)cncc2c1` gave RE007 growth inh 17%.
Screening CCOc1ccccc1N(CC(=O)Nc1ccccc1)S(=O)(=O)c1ccccc1 returned RE007 growth inh -9%, SARS PLpro yeast 8%, NS1 inh -2%, Pf growth 48h inconclusive and Pf growth 96h 12µM*.
Screening COc1ccc(-c2oc3ccc(N4CCOCC4)cc3c2/C=C/c2ccc(OC)c(OC)c2)cc1 returned RE007 growth inh 11%, SARS PLpro yeast -3%, NS1 inh 11%, Pf growth 48h inconclusive and Pf growth 96h 12µM*.
For O=C(/C=C/c1ccc2ccccc2n1)N1CCN(S(=O)(=O)c2ccc(F)cc2)CC1 the results were RE007 growth inh 2%, SARS PLpro yeast 4%, NS1 inh -6%, Pf growth 48h inconclusive and Pf growth 96h 10µM*.
`COC(=O)c1ccc(-c2sc3nc(N4CCOCC4)c4c(c3c2N)CCCC4)o1` gave RE007 growth inh -1%, SARS PLpro yeast -5%, NS1 inh 12%, Pf growth 48h 9% and Pf growth 96h 9.3µM*.
`CC(=O)N1CCc2cc(Br)cc(S(=O)(=O)N3CCN(c4ccccn4)CC3)c21` gave RE007 growth inh 13%, SARS PLpro yeast 2%, NS1 inh -12% and Pf growth 48h inconclusive.
Cc1nc2sccn2c(=O)c1CCN1CCC(=C(c2ccccc2)c2ccc(F)cc2)CC1 was read as SARS PLpro yeast 5%, NS1 inh inconclusive, Pf growth 48h 15µM* and Pf growth 96h 15µM*.
COc1ccc(N2C(=O)C(C)C(Cc3ccc(C)cc3)C2=O)cc1 (stereo unspecified) was read as RE007 growth inh 1%, SARS PLpro yeast 8%, NS1 inh 3%, Pf growth 48h 41% and Pf growth 96h inconclusive.
Screening CCOc1ccc(CNC(=O)CCCc2cn(C)c3ccccc23)cc1OC returned RE007 growth inh -10%, SARS PLpro yeast 6%, NS1 inh -25%, Pf growth 48h -27% and Pf growth 96h inconclusive.
For CN1CCSc2ccc(C(=O)NCc3cccc(F)c3)cc21 the results were RE007 growth inh 0%, SARS PLpro yeast -15%, NS1 inh 9%, Pf growth 48h -22% and Pf growth 96h 9.3µM*.
For COc1cccc(NC(=O)N2CCCC2C(=O)NCc2ccccc2F)c1 (stereo unspecified) the results were RE007 growth inh 0%, SARS PLpro yeast 1%, NS1 inh -2%, Pf growth 48h 15% and Pf growth 96h 10µM*.
`Cc1nn2c3c(cnc2c1-c1ccccc1)C(=O)CC(c1ccco1)C3` (stereo unspecified) gave RE007 growth inh -2%, SARS PLpro yeast 0%, NS1 inh 1% and Pf growth 48h 1.5µM*.
Screening CCOC(=O)c1nnn(CC(=O)Nc2cccc(Cl)c2C)c1C(=O)OCC returned RE007 growth inh 7%, SARS PLpro yeast 6%, NS1 inh -1% and Pf growth 96h 47%.
`CCc1cc(CNC(=O)C2CCC(=O)N(Cc3cccc(F)c3)C2)on1` (stereo unspecified) gave RE007 growth inh 8%, SARS PLpro yeast 3%, NS1 inh 12%, Pf growth 48h 21% and Pf growth 96h 12µM*.
For COc1ccc(CC(=O)NNC(=O)c2cccs2)cc1 the results were RE007 growth inh 15%, SARS PLpro yeast -19%, NS1 inh 2%, Pf growth 48h 31% and Pf growth 96h 2.9µM*.
Cc1ccc(NC(=O)C2CCCN(c3nccc(C)n3)C2)c(C)c1 (stereo unspecified) was read as RE007 growth inh 8%, SARS PLpro yeast 0%, NS1 inh -21%, Pf growth 48h -1% and Pf growth 96h 3%.
Screening O=C(O)C1C2C=CC(O2)C1C(=O)NCc1ccc2c(c1)OCO2 (stereo unspecified) returned RE007 growth inh -27%, SARS PLpro yeast -20%, NS1 inh 1%, Pf growth 48h -6% and Pf growth 96h 46%.
Screening COc1ccc(N(CC(=O)Nc2ccc(S(=O)(=O)N3CCOCC3)cc2)S(=O)(=O)c2ccccc2)cc1 returned RE007 growth inh 8%, SARS PLpro yeast 2%, NS1 inh 19% and Pf growth 48h 10µM*.
